PubChem BioAssay (NCATS)
Values joined by “and” are separate entries in the source; they are usually repeats but may differ in a detail not shown here. Equal entries are not always repeated. Records with an inconclusive call do not appear. A structure can be active in one record and inactive in another. Active and inactive are the calls of the source. Calls come from the whole dose curve; as a rule, active = well fitted inhibition curve with a large enough effect; inconclusive = small, poorly fitted or top-dose-only effect; inactive = flat fitted curve, though single readings scatter.

Legend:
P93_24 = assay: qHTS profiling for inhibitors of Plasmodium falciparum proliferation (AID 504749); note: potency is the fitted concentration of half-maximal effect; conditions: P. falciparum in erythrocytes, SYBR Green DNA, 72 h; series mostly up to 28.7 µM
Procedure, shortened: (§1)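 P. falciparum-infected erythrocytes (0.3% parasitemia, 2.5% hematocrit) incubated with compound 72 h at 37 C, 5% CO2. Parasite DNA detected by SYBR Green after lysis, overnight at room temperature; normalised to 0.29 uM artemisinin and DMSO.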

P94_40 = assay: as above; conditions: P. falciparum in erythrocytes, SYBR Green DNA, 72 h; series mostly up to 28.7 µM
Procedure, shortened: as §1

PAD = assay: as above; conditions: P. falciparum in erythrocytes, SYBR Green DNA, 72 h; series mostly up to 28.7 µM
Procedure, shortened: as §1

PC15 = assay: as above; conditions: P. falciparum in erythrocytes, SYBR Green DNA, 72 h; series mostly up to 28.7 µM
Procedure, shortened: as §1

PC26 = assay: as above; conditions: P. falciparum in erythrocytes, SYBR Green DNA, 72 h; series mostly up to 28.7 µM
Procedure, shortened: as §1

PC49 = assay: as above; conditions: P. falciparum in erythrocytes, SYBR Green DNA, 72 h; series mostly up to 28.7 µM
Procedure, shortened: as §1

SC27B = assay: as above; conditions: P. falciparum in erythrocytes, SYBR Green DNA, 72 h; series mostly up to 28.7 µM
Procedure, shortened: as §1

TAB109 = assay: as above; conditions: P. falciparum in erythrocytes, SYBR Green DNA, 72 h; series mostly up to 28.7 µM
Procedure, shortened: as §1

TAB113 = assay: as above; conditions: P. falciparum in erythrocytes, SYBR Green DNA, 72 h; series mostly up to 28.7 µM
Procedure, shortened: as §1

TAB165 = assay: as above; conditions: P. falciparum in erythrocytes, SYBR Green DNA, 72 h; series mostly up to 28.7 µM
Procedure, shortened: as §1

W2 = assay: as above; conditions: P. falciparum in erythrocytes, SYBR Green DNA, 72 h; series mostly up to 28.7 µM
Procedure, shortened: as §1

CRL-7250 = normal cell line; assay: Cytotoxic Profiling of Annotated Libraries Using Quantitative High-Throughput Screening (AID 1296008); conditions: Five cell lines viability, CellTiter-Glo ATP luminescence, 48-72 h; max response: stronger effect = lower value; note: potency is the fitted concentration of half-maximal effect; for max response: % is set by controls: 0 for no effect and ±100 for the full control effect
Procedure, shortened: (§2)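 Cells exposed to compounds for 48 or 72 hr at 37 degrees Celsius. Viability read as ATP-coupled luminescence with CellTiter-Glo after 10 min at room temperature.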

HEK293 = assay: as above; conditions: Five cell lines viability, CellTiter-Glo ATP luminescence, 48-72 h; max response: stronger effect = lower value
Procedure, shortened: as §2

HaCat [1] = assay: as above; conditions: Five cell lines viability, CellTiter-Glo ATP luminescence, 48-72 h; max response: stronger effect = lower value
Procedure, shortened: as §2

NIH3T3 = assay: as above; conditions: Five cell lines viability, CellTiter-Glo ATP luminescence, 48-72 h; max response: stronger effect = lower value
Procedure, shortened: as §2

HACAT [2] = assay: qHTS assay to identify novel small-molecules to repurpose for Merkel cell carcinoma treatment (AID 1296009); conditions: MCC and control cell lines, CellTiter-Glo viability, 72 h; series mostly up to 44.8 µM
Procedure, shortened: (§3)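 Cells were treated for 72 hr at 37 degree celsius with compounds in 8- or 11-point dose response. Viability was read by CellTiter-Glo luminescence, normalized to no-cell (cytotoxicity) and DMSO controls.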

MCC-13 = assay: as above; conditions: MCC and control cell lines, CellTiter-Glo viability, 72 h; series mostly up to 46 µM
Procedure, shortened: as §3

MCC-26 = assay: as above; conditions: MCC and control cell lines, CellTiter-Glo viability, 72 h; series mostly up to 46 µM
Procedure, shortened: as §3

KB-3-1 = assay: Cytotoxic Profiling of Annotated Libraries Using Quantitative High-Throughput Screening (AID 1296008); conditions: Five cell lines viability, CellTiter-Glo ATP luminescence, 48-72 h; max response: stronger effect = lower value; note: potency is the fitted concentration of half-maximal effect; for max response: % is set by controls: 0 for no effect and ±100 for the full control effect
Procedure, shortened: as §2

HEK293T = assay: qHTS assay to identify novel small-molecules to repurpose for Merkel cell carcinoma treatment (AID 1296009); conditions: MCC and control cell lines, CellTiter-Glo viability, 72 h
Procedure, shortened: as §3

[3] = at 44.8 µM (top of the series) unless noted
Note: nearly all actives have a fitted effect of over 60% in size.

NCCCCCC(=O)O
inactive: Potency (P93_24) | Potency (P94_40) | Potency (PAD) | Potency (PC15) | Potency (PC26) | Potency (PC49) | Potency (SC27B) | Potency (TAB109) | Potency (TAB113) | Potency (TAB165) | Potency (W2) | max response (CRL-7250) -1.72% | outcome (CRL-7250) | max response (HEK293) -1.96% and 0.967% | outcome (HaCat [1]) | max response (NIH3T3) -2.83% and -5.79% | outcome (HACAT [2]) | Potency (MCC-13) | Potency (MCC-26)

O=c1c(O)c(-c2ccc(O)c(O)c2)oc2cc(O)cc(O)c12
active: Potency (PAD) 1.78 µM | Potency (TAB165) 7.08 µM
inactive: Potency (PC49) | max response (CRL-7250) -43% | outcome (CRL-7250) | max response (HEK293) -3.52% and -1.32% | max response (HaCat [1]) -5.77% and -18.7% | max response (KB-3-1) 4.77% and 21.1% | max response (NIH3T3) -3.23% | Potency (MCC-13)

Cn1cnc2c1c(=O)[nH]c(=O)n2C
active: Potency (HEK293) 9.35 µM | Potency (KB-3-1) 20.9 µM | Potency (NIH3T3) 26.4 µM
inactive: Potency (P93_24) | Potency (P94_40) | Potency (PAD) | Potency (PC15) | Potency (PC26) | Potency (PC49) | Potency (SC27B) | Potency (TAB109) | Potency (TAB113) | Potency (TAB165) | Potency (W2) | outcome (CRL-7250) | max response (HEK293) 1.79% | outcome (HaCat [1]) | max response (KB-3-1) 6.57% | max response (NIH3T3) 1.38% | outcome (HACAT [2]) | Potency (MCC-13) | Potency (MCC-26)

COc1ccc2c(c1)c(CC(=O)O)c(C)n2C(=O)c1ccc(Cl)cc1
inactive: outcome (CRL-7250) | max response (HEK293) -16.4% | outcome (HEK293) | max response (HaCat [1]) -5.33% | outcome (HaCat [1]) | max response (KB-3-1) 0.589% and -8.59% | max response (NIH3T3) -1.64% and 1.2% | outcome (HACAT [2]) | outcome (HEK293T; [3]) | Potency (MCC-13) | Potency (MCC-26)

CC1(C)O[C@H]2CC(=O)OC[C@]23[C@H]2CC[C@@]4(C)[C@H](c5ccoc5)OC(=O)[C@H]5O[C@]54[C@]2(C)C(=O)C[C@@H]13
inactive: max response (CRL-7250) 2.33% and 4% | outcome (CRL-7250) | max response (HEK293) -8.07% | outcome (HEK293) | max response (HaCat [1]) -5.81% | outcome (HaCat [1]) | max response (KB-3-1) -3.61% and 0.55% | outcome (KB-3-1) | max response (NIH3T3) -0.469% and 1.76% | outcome (NIH3T3) | outcome (HACAT [2]) | outcome (HEK293T; at 17.4 µM (top of the series)) | outcome (HEK293T; at 44.8 µM (top of the series)) | Potency (MCC-13) | Potency (MCC-26)

NCCS(=O)(=O)O
inactive: Potency (P93_24) | Potency (P94_40) | Potency (PAD) | Potency (PC15) | Potency (PC26) | Potency (PC49) | Potency (SC27B) | Potency (TAB109) | Potency (TAB113) | Potency (TAB165) | max response (CRL-7250) -1.77% and -3.17% | max response (HEK293) -1.38% | outcome (HEK293) | outcome (HaCat [1]) | max response (KB-3-1) 9.43% | max response (NIH3T3) 0.192% | outcome (NIH3T3) | outcome (HACAT [2]) | outcome (HEK293T; [3]) | Potency (MCC-13)

O=C1N(c2ccccc2)c2ccccc2C1(Cc1ccncc1)Cc1ccncc1
inactive: Potency (P93_24) | Potency (P94_40) | Potency (PAD) | Potency (PC15) | Potency (PC26) | Potency (PC49) | Potency (SC27B) | Potency (TAB109) | Potency (TAB113) | Potency (TAB165) | Potency (W2) | max response (CRL-7250) -6.52% and 2.8% | max response (HEK293) 2.06% | outcome (HEK293) | max response (HaCat [1]) 2.97% | outcome (HaCat [1]) | max response (NIH3T3) -1.99% and -3.96% | outcome (HACAT [2]) | outcome (HEK293T; [3]) | Potency (MCC-13) | Potency (MCC-26)

C[C@](N)(Cc1ccc(O)c(O)c1)C(=O)O
inactive: Potency (P93_24) | Potency (P94_40) | Potency (PAD) | Potency (PC15) | Potency (PC26) | Potency (PC49) | Potency (SC27B) | Potency (TAB109) | Potency (TAB113) | Potency (TAB165) | Potency (W2) | max response (CRL-7250) -8.13% and -6.61% | max response (HEK293) -6.72% | outcome (HEK293) | max response (HaCat [1]) -5.55% | outcome (HaCat [1]) | max response (NIH3T3) 4.4% | outcome (HACAT [2]) | outcome (HEK293T; [3]) | Potency (MCC-13) | Potency (MCC-26)

CC1COc2c(N3CCN(C)CC3)c(F)cc3c(=O)c(C(=O)O)cn1c23 (configuration not stated)
inactive: max response (CRL-7250) 1.02% | outcome (CRL-7250) | max response (HEK293) -5.36% | outcome (HEK293) | outcome (HaCat [1]) | max response (NIH3T3) -0.0145% | outcome (NIH3T3) | outcome (HACAT [2]) | outcome (HEK293T; [3]) | Potency (MCC-13)

CC(C)(Oc1ccc(C2CC2(Cl)Cl)cc1)C(=O)O (configuration not stated)
inactive: Potency (P93_24) | Potency (P94_40) | Potency (PAD) | Potency (PC26) | Potency (PC49) | Potency (SC27B) | Potency (TAB109) | Potency (TAB113) | Potency (TAB165) | Potency (W2) | max response (CRL-7250) -2.5% | outcome (CRL-7250) | max response (HEK293) -10.2% | max response (HaCat [1]) -0.292% | outcome (HaCat [1]) | outcome (KB-3-1) | outcome (NIH3T3) | outcome (HACAT [2]) | Potency (MCC-13) | Potency (MCC-26)

CC[N+](CC)(CC)CCOc1cccc(OCC[N+](CC)(CC)CC)c1OCC[N+](CC)(CC)CC
inactive: Potency (P93_24) | Potency (P94_40) | Potency (PAD) | Potency (PC15) | Potency (PC26) | Potency (PC49) | Potency (SC27B) | Potency (TAB109) | Potency (TAB113) | Potency (TAB165) | Potency (W2) | max response (CRL-7250) -17.1% and -8.63% | max response (HEK293) -0.136% | outcome (HEK293) | max response (HaCat [1]) -16.7% | outcome (HaCat [1]) | max response (KB-3-1) -10.5% and -5.4% | max response (NIH3T3) -12.2% | outcome (NIH3T3) | outcome (HACAT [2]) | outcome (HEK293T; [3]) | Potency (MCC-13) | Potency (MCC-26)
